In PubChem BioAssay (NCI) one finds growth data, which are given here for seven compounds.

Structures are written as SMILES. The panel holds about 83,000 compounds, 20% with a hit somewhere; the sample as a whole holds those more often.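 96-well plates, one dose, 48 hours. Percent growth reported; active if below 10.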 Values without a mark were called inactive. The source made the active and inactive calls.

Some test systems named below: SR leukemia; RPMI-8226 leukemia; OVCAR-8 ovarian; OVCAR-5 ovarian; OVCAR-4 ovarian; SK-OV-3 ovarian; HS 578T breast; NCI/ADR-RES ovarian; T-47D breast; BT-549 breast; MDA-MB-435 melanoma; SW-620 colon; MCF7 breast; HCT-116 colon; HCC-2998 colon; KM12 colon; OVCAR-3 ovarian; IGROV1 ovarian.
Experiment in all cases: NCI-60 one-dose screen, 48 h (100 = growth as untreated, 0 = no growth, -100 = all killed)
Conditions in all cases: 10 µM unless noted

With `Nc1nc(-c2cccc([N+](=O)[O-])c2)c(N=Nc2ccccc2Cl)s1`, the growth in the experiment with SR leukemia was 59.1%; in the experiment on RPMI-8226 leukemia it was 68.5%; in the experiment on OVCAR-8 ovarian, 56.8%; with OVCAR-5 ovarian, 93.7%; in the experiment on OVCAR-4 ovarian it was 63.1%; with SK-OV-3 ovarian it was 99.5%. The growth in the experiment on HS 578T breast was 56.8%; with NCI/ADR-RES ovarian, 59.9%; with T-47D breast, 57.9%; in the experiment on BT-549 breast it was 71.6%; in the experiment on MDA-MB-435 melanoma, 89.5%; in the experiment on SW-620 colon it was 54.7%. Also, the growth with MCF7 breast was 66.6%; in the experiment with HCT-116 colon, 32.6%; in the experiment on HCC-2998 colon, 107%; in the experiment with KM12 colon it was 67.4%.

On to `CCCC(=O)NC(c1cccnc1)c1ccc2c(C)ccnc2c1O` (stereo unspecified), for which the growth in the experiment on SR leukemia was 41.2%; with RPMI-8226 leukemia, 32.1%; in the experiment on OVCAR-8 ovarian, 21.1%; with OVCAR-5 ovarian, 32.3%; with OVCAR-4 ovarian, 11.2%; in the experiment with SK-OV-3 ovarian, 19.7%. Besides, the growth with OVCAR-3 ovarian was 13.1%; in the experiment on HS 578T breast, 67.6%; in the experiment with NCI/ADR-RES ovarian, 9.99% (active); in the experiment with T-47D breast it was 20.7%; in the experiment on BT-549 breast it was 26.2%; in the experiment on MDA-MB-435 melanoma, 30.6%. Further, the growth in the experiment on SW-620 colon was 28.6%; in the experiment on MCF7 breast, -2.74% (active); in the experiment on HCT-116 colon, 16.7%; with HCC-2998 colon, 24%; in the experiment on KM12 colon, 20%.

For the compound `O=C(CCCCCCN1CC(=O)N2[C@@H](c3ccccc3)c3[nH]c4ccccc4c3C[C@H]2C1=O)NO`, the growth is 37.2% in the experiment on SR leukemia; 26.7% in the experiment on RPMI-8226 leukemia; 39.6% with OVCAR-8 ovarian; 58% in the experiment with OVCAR-5 ovarian; 65.6% in the experiment with OVCAR-4 ovarian; 70.1% with SK-OV-3 ovarian. Besides, the growth in the experiment on OVCAR-3 ovarian was 55.5%; in the experiment with HS 578T breast, 68.8%; with NCI/ADR-RES ovarian it was 77.9%; in the experiment on T-47D breast it was 25.7%; with BT-549 breast, 91.5%; in the experiment on MDA-MB-435 melanoma, 46.1%. The growth with SW-620 colon is 38.7%; in the experiment on MCF7 breast, 47.1%; in the experiment with HCT-116 colon, 20.9%; in the experiment with HCC-2998 colon, 85.8%; in the experiment with KM12 colon, 65.2%.

With `N#C/C(=C\c1ccc2ccccc2c1)C(=O)Nc1sc2c(c1C#N)CCC2`, the growth is 90.9% in the experiment with SR leukemia; 105% in the experiment with RPMI-8226 leukemia; 100% with OVCAR-8 ovarian; 111% in the experiment with OVCAR-5 ovarian; 105% with OVCAR-4 ovarian; 99.8% in the experiment with SK-OV-3 ovarian. The growth was 104% in the experiment on HS 578T breast; 103% with NCI/ADR-RES ovarian; 87.5% in the experiment on T-47D breast; 94.6% in the experiment with BT-549 breast; 107% with MDA-MB-435 melanoma; 111% in the experiment with SW-620 colon. Besides, the growth with MCF7 breast was 94.8%; in the experiment with HCT-116 colon, 106%; with HCC-2998 colon it was 113%; with KM12 colon it was 101%.

As to `CCc1ccc(NC(=O)N[C@@H](Cc2cccc(C)c2)C(=O)N[C@@H]2C(=O)N3CCC[C@H]3C(=O)N3CCCC[C@H]3C(=O)N[C@@H](CO)C(=O)N3C[C@H](C)C[C@H]3C(=O)O[C@H]2C)c(F)c1`, the growth with SR leukemia is 34.9%; in the experiment on RPMI-8226 leukemia, 18.6%; in the experiment with OVCAR-8 ovarian, 21.5%; in the experiment with OVCAR-5 ovarian, 33.5%; in the experiment with OVCAR-4 ovarian it was 22.1%; with SK-OV-3 ovarian, 22.1%. Besides, the growth in the experiment with HS 578T breast is 28.5%; with NCI/ADR-RES ovarian it was 37.7%; with T-47D breast it was 27.4%; in the experiment with BT-549 breast, 24.9%; in the experiment on MDA-MB-435 melanoma, 16.8%; with SW-620 colon, 34.7%. Further, the growth with MCF7 breast was 17.6%; in the experiment on HCT-116 colon, 11.8%; in the experiment with HCC-2998 colon it was 23.9%; in the experiment on KM12 colon, 37.6%.

Turning to `C/C(=C(/C)C1CC1CCN(C(=O)c1ccc([N+](=O)[O-])cc1)S(=O)(=O)c1ccc(C)cc1)C1CCCCC1` (stereo unspecified), the growth with SR leukemia is 94.8%; in the experiment with RPMI-8226 leukemia it was 85.7%; in the experiment on OVCAR-8 ovarian, 97.6%; with OVCAR-5 ovarian, 101%; in the experiment with OVCAR-4 ovarian, 90.8%; in the experiment on IGROV1 ovarian it was 111%. The growth was 96.2% with OVCAR-3 ovarian; 102% with HS 578T breast; 94.3% with NCI/ADR-RES ovarian; 77.3% in the experiment with T-47D breast; 136% in the experiment with BT-549 breast; 99.4% in the experiment with MDA-MB-435 melanoma. Also, the growth is 96.7% in the experiment on SW-620 colon; 86.9% with MCF7 breast; 89.9% in the experiment on HCT-116 colon; 112% with HCC-2998 colon; 89.6% in the experiment on KM12 colon.

Regarding `CN(C)c1ncc(/C=C2\SC(=S)N(Cc3ccccc3Cl)C2=O)s1`, the growth was 87.8% with SR leukemia; 86.3% in the experiment with RPMI-8226 leukemia; 95.8% in the experiment with OVCAR-8 ovarian; 87.9% in the experiment with OVCAR-5 ovarian; 2.09% (active) in the experiment with OVCAR-4 ovarian; 107% with SK-OV-3 ovarian. Besides, the growth is 26.8% in the experiment with OVCAR-3 ovarian; 101% in the experiment on HS 578T breast; 90.8% with NCI/ADR-RES ovarian; 96.9% with T-47D breast; 102% with BT-549 breast; 103% in the experiment with MDA-MB-435 melanoma. Moreover, the growth was 82.6% with SW-620 colon; 92.1% in the experiment on MCF7 breast; 40.5% in the experiment on HCT-116 colon; 102% in the experiment with HCC-2998 colon; 97.5% in the experiment on KM12 colon.
